D2 ag-1: Beta-Arrestin HTS for Positive Allosteric Modulators of the Human D2 Dopamine Receptor: Agonists. D(2) dopamine receptor (Homo sapiens), P14416. actives 0.084% (n = 360,000). activation, % (test concentration not listed). DiscoveRx PathHunter D2 beta-arrestin, luminescence, 90 min; 100% = 57 uM dopamine signal; in the data active means activation above about 40%
Target sequence (P14416 whole entry, looked up): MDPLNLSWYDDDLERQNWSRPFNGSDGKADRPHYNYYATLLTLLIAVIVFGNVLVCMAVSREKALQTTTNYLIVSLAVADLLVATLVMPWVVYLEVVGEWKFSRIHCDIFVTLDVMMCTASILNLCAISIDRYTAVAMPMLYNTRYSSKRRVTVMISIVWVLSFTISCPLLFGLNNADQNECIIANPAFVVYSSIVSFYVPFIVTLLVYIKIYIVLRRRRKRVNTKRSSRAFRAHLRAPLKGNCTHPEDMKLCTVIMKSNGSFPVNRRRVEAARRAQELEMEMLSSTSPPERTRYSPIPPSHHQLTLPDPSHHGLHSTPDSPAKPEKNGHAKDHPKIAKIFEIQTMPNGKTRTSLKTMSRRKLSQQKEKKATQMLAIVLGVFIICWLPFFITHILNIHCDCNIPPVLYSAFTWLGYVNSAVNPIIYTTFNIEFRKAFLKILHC
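DiscoveRx PathHunter D2 beta-arrestin cells (2,100/well) attached overnight, then compound-stimulated 90 min at 37 C in HBSS/10 mM HEPES/0.1% Tween-20 buffer; beta-galactosidase complementation read by luminescence after 1 h at ambient temperature. Dopamine 57 uM final (EC100) as control.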
D2 antag: HTS Assay for Allosteric Antagonists of the Human D2 Dopamine Receptor: Primary Screen for Antagonists | actives 2% (n = 340,000) | AID 485344, 2010 | HEK293 TREx D2 cells, calcium flux, dopamine EC80 | inhibition, % at 10 µM; in the data active means inhibition above about 30%; inactive means below that, where a call was filed
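Compounds are added to dye-loaded, induced HEK293 T-REx cells coupled to calcium release via D2; after a 3 min kinetic read an EC80 dopamine stimulus is given and fluorescence is recorded for 3 more min.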
D2 PAM-1: Beta-Arrestin HTS for Positive Allosteric Modulators of the Human D2 Dopamine Receptor: Potentiators | AID 624464, 2012 | D(2) dopamine receptor (Homo sapiens), P14416 | actives 0.23% (n = 360,000) | potentiation, % (no concentration beside the values) | DiscoveRx D2 beta-arrestin cells, luminescence, 90 min; 100% = 57 uM dopamine signal; in the data active means potentiation above about 50%
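D2 cells co-treated with compound plus 50 nM dopamine (EC20) for 90 min at 37 deg C to detect potentiation. Beta-arrestin recruitment was read as enzyme-fragment luminescence after 1 h at ambient temperature. Full response was set by 57 uM dopamine.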
D2 PAM-2: HTS Assay for Positive Allosteric Modulators of the Human D2 Dopamine Receptor: Primary Screen for Potentiators; D(2) dopamine receptor (Homo sapiens), P14416; HEK293 T-REx D2, calcium flux, EC20 dopamine potentiation; potentiation, % at 10 µM; actives 0.34% (n = 340,000); AID 485347, 2010;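 active means potentiation over 3 SD above the plate norm, cut at about 30% in these data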
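Tetracycline-induced Hek293 Trex D2 cells, force-coupled to calcium, loaded with no-wash calcium dye. Compound added with 180 s kinetic read for agonism, then EC20 dopamine and a further 180 s read for potentiation.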
D2 ag-2: HTS Assay for Allosteric Agonists of the Human D2 Dopamine Receptor: Primary Screen for Agonists; activation, % at 2 µM; actives 0.53% (n = 340,000); HEK293 T-REx D2 cells, calcium flux agonist mode;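 active means activation over 3 SD above normal in the single-dose calcium agonist read, cut at about 30% in these data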
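Agonism is scored from calcium flux in a force-coupled, inducible HEK293 cell line expressing D2, read kinetically for 180 s after compound addition against dopamine controls.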
Numbers stand for hits. The list is not random: actives were taken first. Their share in the collection is about 2.4%.

Results for COc1ccc(OC)c(-c2nc(C(=O)NC3CCN(Cc4ccccc4)CC3)cc3c2[nH]c2ccccc23)c1 ?
D2 ag-1: inactive; D2 antag: 81; D2 PAM-1: inactive; D2 PAM-2: inactive; D2 ag-2: inactive

Results for COc1ccc(CC(=O)NC(CC(=O)O)c2ccc(OC)cc2)cc1 (configuration not stated) ?
D2 ag-1: inactive; D2 antag: 36; D2 PAM-1: inactive; D2 PAM-2: inactive; D2 ag-2: inactive

What do the screens show for `Cc1ccccc1N=Cc1cc2c(cc1O)OC(N)=C(C#N)C2c1ccccc1` (configuration not stated)?
D2 ag-1: inactive; D2 antag: 33; D2 PAM-1: inactive; D2 PAM-2: inactive; D2 ag-2: inactive

Results for COc1ccc(CCC(C)N2CCC(Oc3ccc(C(=O)N4CCCC4)cc3)CC2)cc1 (configuration not stated) ?
D2 ag-1: inactive; D2 antag: 30; D2 PAM-1: inactive; D2 PAM-2: inactive; D2 ag-2: inactive

What do the screens show for `O=C1CCC(=O)N1CCC(c1ccc(F)cc1)c1ccco1` (configuration not stated)?
D2 ag-1: inactive; D2 antag: inactive; D2 PAM-1: inactive; D2 PAM-2: inactive; D2 ag-2: inactive

How did Cc1cc(C)c2cc(C(=O)Nc3ccc(C)c(F)c3)[nH]c2c1 do in these assays?
D2 ag-1: inactive; D2 antag: 39; D2 PAM-1: inactive; D2 PAM-2: inactive; D2 ag-2: inactive

How did CC1(c2ccc3noc(-c4ccc(F)cc4)c3c2)OCCO1 do in these assays?
D2 ag-1: inconclusive; D2 antag: inactive; D2 PAM-1: 60; D2 PAM-2: inactive; D2 ag-2: inactive

Results for COc1ccccc1C(=O)NCCC(=O)N(C)CC(=O)Nc1c(Cl)cccc1Cl ?
D2 ag-1: inactive; D2 antag: inactive; D2 PAM-1: inactive; D2 PAM-2: inactive; D2 ag-2: inactive

Results for CN1CCN(CCOCCOc2ccc(Br)cc2Cl)CC1 ?
D2 ag-1: inactive; D2 antag: 30.7; D2 PAM-1: inactive; D2 PAM-2: inactive; D2 ag-2: inactive

How did COc1ccccc1CNCC(=O)Nc1cc(S(=O)(=O)N2CCCCC2)ccc1C do in these assays?
D2 ag-1: inconclusive; D2 PAM-1: inactive

How did COC(=O)C1C2CC3c4[nH]c5cc(OC)ccc5c4CCN3CC2CC(O)C1OC (configuration not stated) do in these assays?
D2 ag-1: inactive; D2 PAM-1: inactive

Results for CCOC(=O)N1CCc2c(sc3c2c(=O)n(Cc2ccccc2)c(=O)n3Cc2ccccc2Cl)C1 ?
D2 PAM-2: inactive; D2 ag-2: inactive

What do the screens show for `Cc1ccc(-c2cn(-c3ccc(Cl)cc3)c(S(=O)(=O)CC(=O)Nc3ccccc3)n2)cc1`?
D2 PAM-2: inactive; D2 ag-2: inactive

Results for O=C1c2cccc3c(N4CCCCC4)ccc(c23)C(=O)N1CCO ?
D2 ag-1: inactive; D2 antag: inactive; D2 PAM-1: inactive; D2 PAM-2: inactive; D2 ag-2: inactive

What do the screens show for `Nc1ncc(S(=O)(=O)Nc2ccc(F)cc2F)cn1`?
D2 PAM-2: inactive; D2 ag-2: inactive

What do the screens show for `O=C(COc1cccc2cccnc12)Nc1ccccc1N1CCOCC1`?
D2 ag-1: inactive; D2 antag: 30; D2 PAM-1: inactive; D2 ag-2: inactive

What do the screens show for `Clc1ccc(SCCOCCN2CCc3ccccc3C2)cc1`?
D2 ag-1: inactive; D2 antag: 49.8; D2 PAM-1: inactive; D2 PAM-2: inactive; D2 ag-2: inactive

What do the screens show for `CCOC(=O)c1c(C)[nH]c(C)c1S(=O)(=O)N(C)CC(=O)N1CCN(c2cccc(Cl)c2)CC1`?
D2 PAM-2: inactive; D2 ag-2: inactive

Results for COc1cc2c(cc1OC)C1C/C(=N\O)C(CC(C)C)CN1CC2 (configuration not stated) ?
D2 ag-1: inactive; D2 antag: 60; D2 PAM-1: inactive; D2 PAM-2: inactive; D2 ag-2: inactive

How did COc1cc(/C=C2\SC(=S)N(NC(=O)c3ccc(O)cc3)C2=O)ccc1O do in these assays?
D2 ag-1: inactive; D2 antag: inactive; D2 PAM-1: inactive; D2 PAM-2: inactive; D2 ag-2: 36

Results for COc1cccc(-c2cccc(NC(=O)C3CCN(Cc4ccc(C)o4)CC3)c2)c1 ?
D2 ag-1: inactive; D2 antag: inactive; D2 PAM-1: inactive; D2 PAM-2: inactive; D2 ag-2: inactive

How did CCc1ccc(NC(=O)C2CCN(S(=O)(=O)c3ccc4c(c3)NC(=O)C(C)S4)CC2)cc1 (configuration not stated) do in these assays?
D2 ag-1: inactive; D2 antag: inactive; D2 PAM-1: inactive; D2 PAM-2: inactive; D2 ag-2: inactive

Results for Cc1ccc(OCC(O)CN2CCN(Cc3ccc4c(c3)OCO4)CC2)cc1C (configuration not stated) ?
D2 ag-1: inactive; D2 antag: inactive; D2 PAM-1: inactive; D2 PAM-2: inactive; D2 ag-2: inactive

How did COc1ccc(-c2c(C#N)c(SCC(=O)Nc3ccc(C)c(C)c3)nc(C)c2C(=O)Nc2ccccc2)cc1OC do in these assays?
D2 PAM-2: inactive; D2 ag-2: inactive

How did N#Cc1sc2nc(-c3ccccc3)cc(-c3ccco3)c2c1N do in these assays?
D2 ag-1: inactive; D2 antag: 62.3; D2 PAM-1: inactive; D2 PAM-2: inactive; D2 ag-2: inactive

Results for CCOC(=O)C1CCCN(Cc2c(Cl)cccc2Cl)C1 (configuration not stated) ?
D2 ag-1: inactive; D2 antag: inactive; D2 PAM-1: inactive; D2 PAM-2: inactive; D2 ag-2: inactive

What do the screens show for `CC(C)CNS(=O)(=O)c1ccc(OCC(=O)Nc2ccc3c(c2)OCCO3)cc1`?
D2 ag-1: inactive; D2 antag: inactive; D2 PAM-1: inactive; D2 PAM-2: inactive; D2 ag-2: inactive

How did COc1cccc(CNC(=O)CN2C(=O)CSc3ccc(S(=O)(=O)N(C)C)cc32)c1 do in these assays?
D2 PAM-2: inactive

Results for CCOC(=O)c1cc(-c2ccc(OC)cc2)n(CCC(=O)NC2CCC(C)CC2)c1C (configuration not stated) ?
D2 PAM-2: inactive; D2 ag-2: inactive

Results for C[N+](C)(C)CCN(Cc1ccc(Cl)cc1)c1ccccn1 ?
D2 ag-1: inactive; D2 antag: inactive; D2 PAM-1: inactive; D2 PAM-2: inactive; D2 ag-2: inactive

What do the screens show for `O=S(=O)(c1cc(Cl)cc(Cl)c1)N1CCCC1c1nc2ccccc2s1` (configuration not stated)?
D2 ag-1: inactive; D2 antag: inactive; D2 PAM-1: inactive; D2 PAM-2: 43.3; D2 ag-2: inactive

How did Cc1ccc(C(=O)O/N=C2\CCSc3ccc(C)cc32)cc1 do in these assays?
D2 ag-1: inactive; D2 antag: inactive; D2 PAM-1: inactive; D2 PAM-2: inactive; D2 ag-2: inactive

What do the screens show for `C=CCNCCOc1c(C)cc(C)cc1Cl`?
D2 ag-1: inactive; D2 antag: 31.6; D2 PAM-1: inactive; D2 PAM-2: inactive; D2 ag-2: inactive

What do the screens show for `CN(CCCOc1ccccc1F)Cc1ccccc1`?
D2 ag-1: inactive; D2 antag: inactive; D2 PAM-1: inactive; D2 PAM-2: inactive; D2 ag-2: inactive

Compound activity as filed in PubChem.
